Bioassay records from PubChem.
TSHR ag – qHTS Assay for Agonists of the Thyroid Stimulating Hormone Receptor; HEK293-CNG-TSHR cells (CNG channel as cAMP sensor), membrane potential dye, cAMP; Potency, µM (highest dose often 57.1 µM), hits mostly activators; 73,000 compounds, 0.48% hits; AID 926, 2007; active means well fitted activation curve with a large enough effect in the main read-out, with a control signal flat, not every such curve was filed as active; inconclusive means small, poorly fitted or top-dose-only effect, or a change in a side signal; inactive means no such curve, though single readings can be large or run the other way; reference of the percent scale not stated here;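 further: the control signal comes from parental cells without the receptor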
Target sequence (P16473 whole entry, looked up): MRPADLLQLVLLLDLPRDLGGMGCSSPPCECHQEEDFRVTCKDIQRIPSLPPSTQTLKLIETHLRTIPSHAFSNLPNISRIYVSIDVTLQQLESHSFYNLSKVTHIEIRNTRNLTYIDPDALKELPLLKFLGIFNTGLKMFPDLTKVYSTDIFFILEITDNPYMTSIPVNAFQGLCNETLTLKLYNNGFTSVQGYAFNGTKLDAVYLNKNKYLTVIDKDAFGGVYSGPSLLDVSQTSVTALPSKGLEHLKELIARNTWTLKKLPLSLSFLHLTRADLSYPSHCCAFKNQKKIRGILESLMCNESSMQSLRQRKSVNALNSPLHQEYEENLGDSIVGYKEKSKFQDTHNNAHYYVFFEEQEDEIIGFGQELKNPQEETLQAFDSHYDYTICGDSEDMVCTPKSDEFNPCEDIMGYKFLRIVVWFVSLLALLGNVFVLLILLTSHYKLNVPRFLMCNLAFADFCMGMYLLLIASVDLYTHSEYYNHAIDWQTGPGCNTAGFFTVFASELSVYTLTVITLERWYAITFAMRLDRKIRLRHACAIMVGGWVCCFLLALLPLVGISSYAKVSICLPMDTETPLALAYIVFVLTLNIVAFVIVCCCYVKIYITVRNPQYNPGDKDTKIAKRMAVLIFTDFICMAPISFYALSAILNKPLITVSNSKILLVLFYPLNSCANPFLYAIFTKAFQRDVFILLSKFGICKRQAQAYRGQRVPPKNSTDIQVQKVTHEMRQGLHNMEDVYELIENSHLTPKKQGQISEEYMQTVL
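HEK 293 cells stably expressing TSHR and a cAMP-gated CNG channel; parental CNG-only cells as counterscreen. Cells preloaded 60 min with membrane potential dye plus 100 uM RO 20-1724, then compound 30 min; fluorescence read at 590 nm.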
HEK293 cAMP ctrl – qHTS Assay for Agonists of the Thyroid Stimulating Hormone Receptor: Activators of Intracellular cAMP Concentrations in Parental HEK 293; Potency, µM (series often up to 57.1 µM), actives largely listed as activators; parental HEK293 CNG cAMP sensor, membrane potential fluorescence; AID 938, 2007; 73,000 compounds, 2.5% hits; active means well fitted activation curve with a large enough effect; inconclusive means small, poorly fitted or top-dose-only effect; inactive means no such curve, though single readings can be large or run the other way; further: nearly all actives have a fitted effect of over 55% in size
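Parental HEK 293 cells stably expressing a cAMP-gated CNG channel were loaded with membrane potential dye containing 100 uM RO 20-1724 for 60 min. Compound added for 30 min; depolarization read as fluorescence intensity at 590 nm.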
Hsp90 Hop PPI – qHTS Assay for Disrupters of an Hsp90 Co-Chaperone Interaction; Hsp90 C-terminal peptide / TPR2A (Hop) interaction, human; AlphaScreen TPR2A-His6 binding biotin-Hsp90 C-terminal peptide; Potency, µM (titrated, usually from 57 µM); 71,000 compounds, 0.44% hits; AID 595, 2007; active means well fitted curve in either direction with a large enough effect; inconclusive means small, poorly fitted or top-dose-only effect, or another doubt
CRE-bla Fsk – Cell signaling CRE-BLA (Fsk stim). CHO CRE-bla reporter (cAMP response element driving beta-lactamase), forskolin EC10, beta-lactamase ratio. Potency, µM (top dose mostly 38.2 µM), most hits filed as activators. 71,000 compounds, 2.5% hits. AID 662, 2007; active means well fitted activation curve with a large enough effect in the signal ratio, with a control signal flat, not every such curve was filed as active; inconclusive means small, poorly fitted or top-dose-only effect, or effect the other way, or a change in a side signal; the % refers to the signal ratio
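The 460nm/530nm emission ratio after CCF4 loading defined %Activity, from which AC50 values were obtained. CRE-bla CHO cells received compound dilution series together with an EC10 level of NKH 477 for 3 hours at 37 degrees Celsius.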
IkB sig inh – IkB Signaling; ABC-DLBCL IkBa-CBG/CBR dual luciferase ratio, 4 h; response scale: scaled: untreated 0%, proteasome inhibitor 100%; Potency, µM (titrated, usually from 57.1 µM); 110,000 compounds, 0.04% hits; AID 445, 2006; active means well fitted curve in the direction sought with a large enough effect in the signal ratio, not every such curve was filed as active; inconclusive means small, poorly fitted or top-dose-only effect, or a change in a side signal; the % refers to the signal ratio;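 further: the direction sought is a rising ratio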
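In this assay, an IκBα–CBG68 fusion accumulates when IKK-driven degradation is blocked; native CBR normalizes for cell number. OCI-Ly3 cells were treated 4 h with compound and doxycycline, then green and red light read after Chroma-Glo addition.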
A number is an active result; 0 = inactive; ? = inconclusive; - = not tested or not shown; [ ] = dose if it differs, or a comment. A selection: hits, their analogues and other compounds. The true share with any hit is near 3.5%.

SMILES | TSHR ag | HEK293 cAMP ctrl | Hsp90 Hop PPI | CRE-bla Fsk | IkB sig inh
COc1ccc(CCN2C(=O)N(c3cccc(C)c3)C(=O)C2CC(=O)Nc2ccccc2)cc1OC (stereo not drawn) | - | - | - | - | 0
Cc1ccc(Cl)cc1N1CCN(C(=O)c2ccc(NS(=O)(=O)c3c(C)noc3C)cc2)CC1 | 0 | 0 | 0 | 2.51µM | ?
CCCCCOc1ccccc1CN1C(=O)C(=O)c2cc(C)ccc21 | - | - | - | - | 0
Cc1ccc(CC(=O)N2CCC(c3nc4c(nnn4Cc4ccccc4)c(=O)[nH]3)CC2)cc1 | 0 | 0 | 0[2.3 µM] | 10µM | 0
O=C(O)CCCSc1nc2ccccc2s1 | 0[11.4 µM] | 0[11.4 µM] | 0[11 µM] | 0[7.6 µM] | ?
Cc1cccc(C)c1OC[C@H](C)N | 0 | 0 | 0 | 0 | 0
CCCCCSc1nc2c(c(=O)[nH]c(=O)n2C)n1CC | 0 | 0 | 0 | 7.9µM | 0
COc1ccc(-c2cc(OC)c3c(C)oc(C)c3c(=O)c2)cc1OC | ? | ? | 0 | 12.6µM | ?
CCOC(=O)C1CCN(c2nc3cc(OC)ccc3cc2C#N)CC1 | ? | ? | 25.1µM | ? | 0
CC(=O)COc1ccc2c3c(c(=O)oc2c1C)CCCCC3 | 0 | 0 | 0 | 2µM | 0
CCSc1nc2nc(C)cc(C)n2n1 | 0 | 0 | 0 | ? | 0
O=C(CN1C(=O)NC2(CCCCCC2)C1=O)c1ccc2c(c1)OCCO2 | ? | 10µM | ? | ? | 0
N#Cc1cccc(-c2ccc3ncnc(NCc4ccccc4)c3c2)c1 | ? | ? | 0 | ? | 0[11.4 µM]
COc1ccc(Oc2ncc3nc(-c4cn(C)c5ccccc45)c(=O)n(CCC#N)c3n2)cc1 | 0 | 0 | 5µM | ? | 0[11.4 µM]
NCCCCCCN | 0 | 0 | 0 | ? | 0
[C-]#[N+]/C(C#N)=C\c1cc(C(C)(C)C)c(O)c(C(C)(C)C)c1 | ? | 2.5µM | - | - | -
CCOc1ccc(OCC)c(Nc2cc(C)nc3nc(C)nn23)c1 | 0 | 0 | 0 | 10µM | 0
COC(=O)[C@@]1(Cc2ccc(F)cc2)[C@H]2c3cc(C(=O)N(C)C)n(Cc4ccsc4Br)c3C[C@H]2CN1C(=O)c1ccccc1 | ? | 3.98µM | 0 | ? | -
CCCOc1ccc(C2c3c(oc4ccccc4c3=O)C(=O)N2c2ccc(C)cn2)cc1OCC (stereo not drawn) | - | - | - | - | 0
N#Cc1c2n(c3c(=O)n(Cc4ccc(Cl)cc4)cnc13)CCCC2 | 0 | 0 | 0 | 10µM | 0
CC(C)[C@@H](C(=O)O)N1C(=O)c2ccccc2C1=O | 0[11.4 µM] | 0[11.4 µM] | 0[11 µM] | 0[7.6 µM] | 0[11.4 µM]
COc1cccc(/C=N/n2c(C)nc3ccccc32)c1OC | ? | 16µM | 0 | 0 | ?
Cn1cccc1C(=O)N1CCC2(CCCN(Cc3ccccc3)C2)CC1 | ? | ? | 0 | ? | 0[11.4 µM]
COC(=O)[C@@]1(Cc2ccccc2)[C@H]2c3cc(C(=O)N4CCCC4)n(Cc4cc(F)cc5c4OCOC5)c3C[C@H]2CN1C(=O)c1ccccc1 | ? | 2.51µM | 0 | 0 | -
N#Cc1nc(COc2ccccc2F)oc1NCc1ccc(F)cc1 | ? | ? | 0 | 0 | 0
SMILES | TSHR ag | HEK293 cAMP ctrl | Hsp90 Hop PPI | CRE-bla Fsk | IkB sig inh
COc1ccc(Oc2ncc3nc(-c4ccccc4)c(=O)n(Cc4cccs4)c3n2)cc1 | ? | ? | 0 | ? | 0[11.4 µM]
COc1cccc(C(c2nnnn2CCc2ccccc2)N2CCN(c3ccccc3)CC2)c1OC (stereo not drawn) | ? | 7.9µM | 0 | 0 | ?
Cc1cccc(CSc2nnc3[nH]c(=O)cc(-c4ccccc4)n23)c1 | - | - | - | - | 0
O=c1c(CCc2ccccc2)nc2cnc(Nc3ccccc3)nc2n1Cc1cccs1 | ? | 1.3µM | 0 | ? | 0[11.4 µM]
COc1ccc(-c2ccc(CNCCCSc3nnnn3C)o2)cc1Cl | - | - | - | - | 0
Cc1c2ccccc2c(CSC(=N)N)c2ccccc12 | 0[11.4 µM] | 0[11.4 µM] | 0[11 µM] | ? | ?
O=C(Nc1ccccc1)N1CCC2(CC1)CCN(C(=O)c1csnn1)CC2 | 4µM | 0 | 0 | 0 | 0[11.4 µM]
Cc1ccc2cc(CN(Cc3ccco3)C(=O)C3CCCCC3)c(=O)[nH]c2c1C | ? | 20µM | 0 | 0 | 0
CCCC[C@@H]1C[C@H]1C(NS(=O)(=O)c1cccc2cccnc12)c1ccc(-c2ccccc2)cc1 (stereo partly drawn) | 0 | 0 | 0 | 0 | -
O=C(c1cnn2c(C(F)(F)F)cc(-c3ccco3)nc12)N1CCc2ccccc2C1 | 0 | 0 | 0 | ? | 0
CCOc1cc(CNS(=O)(=O)c2ccc3c(c2)C(C)(C)C(=O)N3)cc(OCC)c1OCC | - | - | - | - | 0
COc1ccccc1-c1noc(-c2cc(OC)c(OC)c(OC)c2)n1 | 0 | 0 | 0 | 6.31µM | 0
c1ccc(Nc2cc(-c3ccccc3)nc3ncnn23)cc1 | - | 0 | 0 | 10µM | 0
O=C(c1[nH]o[n+](=O)c1C(=O)c1csc2ccccc12)c1csc2ccccc12 | 0[11.4 µM] | 0[11.4 µM] | 0[11 µM] | 0[7.6 µM] | 0[11.4 µM]
O=C(NCc1ccco1)C1CCN(C(=O)c2cc3sccc3n2Cc2ccc(F)cc2)CC1 | 20µM | 0 | 0 | ? | ?
COc1ccccc1C(=O)N1CCN(c2cccc(Cl)c2)CC1 | ? | ? | 0 | 0 | 0
O=C1c2ccccc2C(Cc2ccncc2)(Cc2ccncc2)c2ccccc21 | ? | 3.2µM | 0 | 0 | 0
COc1ccc2c(c1)c1nnc(SCC(=O)N3C(C)CCCC3C)nc1n2C (stereo not drawn) | 0 | 0 | 0 | 0.794µM | 0
COc1ccc(Cl)cc1-c1nc(-c2ccncc2)no1 | 0 | 0 | 0 | 0 | 0
COc1ccc(-c2ccc3c(N)c(C(=O)Nc4ccc(C)cc4C)sc3n2)cc1OC | - | - | - | - | 0
C=C(C)COc1ccc2c3c(c(=O)oc2c1OCC(=C)C)CCC3 | ? | 25µM | 0 | ? | 0
Cc1ccc2c(c1)N(C(=O)CCC(=O)NCc1cccs1)CCO2 | - | - | - | - | 0
CCN(CC)c1nc2ccccc2nc1C(C#N)C(=O)NCCc1ccccc1 (stereo not drawn) | 0 | 0 | 0 | ? | 0
CN1C[C@@H](C(=O)N[C@]2(C)O[C@]3(O)[C@H]4CCCN4C(=O)[C@H](Cc4ccccc4)N3C2=O)C[C@H]2c3cccc4[nH]cc(c34)C[C@@H]21 | 0 | 0 | 0 | 0 | 0
CCCCn1nc(NC(=O)c2cccs2)c2cc3cc(OC)ccc3nc21 | - | 0 | 20µM | ? | ?
SMILES | TSHR ag | HEK293 cAMP ctrl | Hsp90 Hop PPI | CRE-bla Fsk | IkB sig inh
Cc1sc2ncnc(N3CCCCC3C)c2c1C (stereo not drawn) | ? | 25µM | 0 | 0 | ?
O=C(CSc1nnnn1-c1ccccc1)N1CCc2ccccc2C1 | ? | 16µM | 0 | ? | 0
COC(=O)C1=C(C)NC(C)=C(C(=O)OCCSc2ccccc2)[C@@H]1C | - | 0 | 40µM | ? | ?
Cc1ccc(-c2cc(C(F)F)n3ncc(C(=O)N4CCN5CCCC5C4)c3n2)cc1 (stereo not drawn) | ? | 20µM | 0 | ? | 0
Clc1ccc(OCc2nc(-c3ccncc3)no2)c(Cl)c1 | ? | 25.1µM | ? | 0 | ?
CCC(C)(C)NC(=O)C(c1cccs1)N(CC1CCCO1)C(=O)Cn1nnc2ccccc21 (stereo not drawn) | ? | ? | 0 | 0 | 0
COc1ccc(NC(=O)CSc2nnc(-c3ccoc3C)n2CCc2ccccc2)cc1 | 25µM | 0 | 0 | 0 | ?
COc1ccc(S(=O)(=O)N(CC(=O)Nc2ccc3c(c2)OCO3)c2ccccc2OC)cc1 | 6.3µM | 0 | 0 | ? | ?
